FGF22 binding-1: binders of recombinant human FGF22 by thermal shift. 340,000 compounds, 1.5% hits. SYPRO orange fluorescence; percent of sucrose octasulfate shift, DMSO zero. activity (Tm shift, normalised), % at 9.99 µM. AID 651658. Q9HCT0;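 active = mean Tm shift, scaled 0 neutral to 100 positive control, at about 1.3% or above, every replicate too, limit read from the data; inconclusive = no clear call, values can overlap the other calls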
Target sequence (Q9HCT0 whole entry, looked up): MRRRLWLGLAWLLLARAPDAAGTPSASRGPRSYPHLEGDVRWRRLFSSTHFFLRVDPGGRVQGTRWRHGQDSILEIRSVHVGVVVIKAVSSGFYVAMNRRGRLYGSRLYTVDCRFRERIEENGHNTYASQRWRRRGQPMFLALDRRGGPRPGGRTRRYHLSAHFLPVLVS
AF4-AF9 inh: blocks AF4 peptide binding to human AF9; P42568; AlphaScreen, biotin-AF4 peptide binding to FLAG-AF9; inhibition, % at 10 µM; 350,000 compounds, 0.47% hits;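 active = every replicate reaching a set inhibition limit, whatever the replicate mean, cut at about 25% in these data; inconclusive = mean inhibition reaches that limit but some replicates miss it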;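 note: 0% = plate neutral control median and 100% = total signal loss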
Wnt act: Wnt/beta-catenin pathway activation. Wnt/beta-catenin reporter cell assay, activator, plate reader. activation, % at 9.35 µM. 300,000 compounds, 1.2% hits. AID 743398; in the data active = activation above about 30%, passing the limit was not always enough; inconclusive = no clear call, values can overlap the other calls;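 note: 0% = neutral control wells and 100% = positive control wells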
MITF act: activators of MITF-driven TRPM1 promoter activity in SK-MEL-5 cells | SK-MEL-5 TRPM1-promoter luciferase, 24 h; % of positive control, neutral wells = 0 | activation, % at 12.5 µM | 300,000 compounds, 0.75% hits | AID 588334;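 active = mean activation of at least 80% with every replicate also reaching 80%; inconclusive = mean reaches 80% but some replicate falls short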;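 note: 0% = neutral control wells and 100% = parthenolide positive control wells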
SMARCA2 activ: activators of SMARCA2 function | MG213 cells, MMTV-luciferase reporter, dexamethasone, overnight | 370,000 compounds, 1% hits | activation, % at 9.1 µM | AID 652017; in the data active = activation above about 7.8%;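 note: 0% = vehicle wells and 100% = reference activator wells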
esBAF inh: SWI/SNF esBAF complex inhibition; AID 602393; 350,000 compounds, 2% hits; mouse ES cells, Bmi1-luciferase knock-in reporter, 24 h; 100% = twice the neutral-well signal; reporter increase, % at 12.5 µM; in the data active = activation above about 40%; inconclusive = no clear call, values can overlap the other calls;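 note: 0% = median of the plate's neutral control wells and 100% = double that signal; a rise in the Bmi1 reporter signal indicates esBAF inhibition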
FGF22 binding-2: FGF22 (human) binding in thermal shift; shares compounds with FGF22 binding-1; recombinant FGF22 thermal shift, SYPRO orange fluorescence; thermal shift activity, °C (ΔTm) at 38 µM; 1,000 compounds, 2% hits; AID 720646;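 active = fitted rise in melting shift crosses a set limit at or below the top valid dose tested; inconclusive = flat fit at mid-level activity, or a poor quality fit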
TSA no protein: counter-screen for FGF22 binders: compound-only thermal shift, no protein. 1,000 compounds, 2% hits. AC50, µM (top dose mostly 38 µM). shares compounds with FGF22 binding-1. compound-only SYPRO orange thermal shift counter-screen;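 active = rising signal whose fitted curve reaches the 0.54 level within the top valid dose, showing a melting point, actives reach about 13 µM in these data; inactive = the rest, including activity in the opposite direction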; note: value is where the raw curve crosses a fixed level and not half-maximal
* = called active by the depositor; i = inactive; ? = inconclusive; · = no result shown; ! = not active in a repeat; [ ] = dose if it differs, or a comment. Shown are actives, neighbours in structure and some others; about 4.3% of the full set was active somewhere.

SMILES	FGF22 binding-1	AF4-AF9 inh	Wnt act	MITF act	SMARCA2 activ	esBAF inh	FGF22 binding-2	TSA no protein
CCN(CC)S(=O)(=O)c1ccc(N/N=C(\C)c2ccc(OC)cc2O)nc1	1.4*	2	2	-53	-6	-31	0.14	i
O=C(CNC(=O)c1ccc(S(=O)(=O)N2CCCC2)cc1)N/N=C/c1ccccc1	·	·	-5	-5	-2	·	·	·
O=C(COC(=O)c1cccc(S(=O)(=O)N2CCc3ccccc3C2)c1)NCc1ccco1	·	·	·	-11	-1	·	·	·
COC(=O)C[C@@H]1CC[C@H]2[C@H](COc3ccc(NC(=O)Nc4ccc(C#N)cc4)cc3C(=O)N2C)O1	0	-13	·	·	-6	-3	·	·
COCC#Cc1ccc2c(c1)O[C@H](CN(C)C(=O)c1ccccc1)[C@@H](C)CN([C@@H](C)CO)S2(=O)=O	8.3*	-1	·	·	·	-2	0.17[42 µM]	i
C[C@@H]1CN([C@H](C)CO)C(=O)c2cc(N(C)C)ccc2O[C@@H]1CN(C)Cc1ccc2c(c1)OCO2	-1	1	·	·	·	0	·	·
CCc1ccc(C(=O)NCc2cnn(C)c2)s1	3.2*	0	3	16	-3	36	0.2	i
Cc1nc(Oc2ccccc2)c2ccsc2n1	1.4*	1	-1	1	-5	4	-0.015	i
COc1ccc2nc(C)cc(NCCN3CCOCC3)c2c1	0	2	-2	18	0	0	·	·
CC(=O)Nc1nc2c(C)c(Cl)ccc2s1	0	-1	0	-19	-4	4	·	·
O=C(c1ccccn1)N1C[C@H]2[C@@H](c3ccccc31)[C@@H](CO)N2C(=O)c1ccccn1	11*	0	·	·	·	-4	-0.005[42 µM]	i
O=C(Nc1ccc(N2CCOCC2)c(Cl)c1)c1cccnc1	·	·	·	38	3	27	·	·
Cc1cccnc1NC(=O)CCCN1C(=O)c2ccccc2C1=O	17*	7	-1	2	-3	-6	0.22	i
CC(C)(C)[S@@](=O)N1Cc2cc(C(=O)NCc3ccccc3F)nc(-c3cccc(-c4ccncc4)c3)c2[C@H]1CCO	1.9*	-4	·	·	·	10	-0.14	i
CC(C)CC#Cc1ccc2c(c1)O[C@@H](CN(C)Cc1ccccc1F)[C@H](C)CN([C@H](C)CO)S2(=O)=O	0	1	·	·	·	-7	·	·
C=CCc1ccc(OCC(O)CO)c(OC)c1 (stereo not drawn)	0	1	-1	3	5	·	·	·
CCOc1cccc2cc(-c3csc(NC(=O)CCC(=O)N4CCC(C)CC4)n3)c(=O)oc12	·	·	·	-34	6	7	·	·
COc1ccc(S(=O)(=O)Nc2ccc3c(c2)C(=O)N([C@H](C)CO)C[C@H](C)[C@H](CN(C)CC2CC2)OCCCC[C@H](C)O3)cc1	1.4*	11	·	·	·	0	0.018	i
O=[N+]([O-])c1ccc(/C=N/Nc2ccc3ccccc3c2)o1	2.1*	3	28	-14	3	·	-0.088	i
CN(C)S(=O)(=O)n1cnc([C@@H]2[C@@H]3C(=O)OC[C@@H]3C[C@]23N=CN(Cc2ccccc2)C3=O)c1	29*	2	-3	-2	2	0	0.15	i
CO[C@H]1CN(C)C(=O)c2ccc(NC(=O)Nc3cccc(F)c3)cc2OC[C@H](C)NC[C@@H]1C	0	0	·	·	·	·	·	·
CCCc1cn(CC[C@@H]2CC[C@@H](NC(=O)C3CCCCC3)[C@H](CO)O2)nn1	0	-1	·	·	·	-2	·	·
CCC1CCCCN1C(=O)CCNC(=O)Cn1cnc2ccccc2c1=O (stereo not drawn)	1.4*	0	2	9	-3	-6	-0.036	i
Cc1ccc(S(=O)(=O)N(C)C[C@H]2Oc3ccc(NC(=O)Nc4ccc(F)cc4)cc3CC(=O)N([C@H](C)CO)C[C@@H]2C)cc1	0	2	·	·	·	-3	·	·
COC(=O)c1cc(Cl)c(NC(=O)/C=C/c2ccc(Cl)cc2Cl)cc1OC	·	·	·	9	-2	-7	·	·
SMILES	FGF22 binding-1	AF4-AF9 inh	Wnt act	MITF act	SMARCA2 activ	esBAF inh	FGF22 binding-2	TSA no protein
COc1cc(NC(=O)c2csc(N)n2)cc(C(=O)Nc2cccc(C(F)(F)F)c2)c1	1.6*!	-1	-2	-31	-4	14	-0.085	11µM*
CC(=O)c1c(C)[nH]c(C(=O)Nc2cccc(C)c2C)c1C	0	-21	0	1	-3	7	·	·
CCNC(=O)C[C@@H]1CC[C@H](NC(=O)C2CC2)[C@H](CO)O1	0	-3	·	·	·	0	·	·
CO[C@@H]1CN(C)C(=O)c2ccc(NC(=O)C3CC3)cc2OC[C@H](C)N(C(=O)CN2CCOCC2)C[C@@H]1C	1.4*	5	·	·	·	0	0.023	i
C[C@@H]1CN([C@H](C)CO)C(=O)c2cc(NS(=O)(=O)c3ccc(F)cc3)ccc2O[C@H]1CN(C)Cc1ccc2c(c1)OCO2	0	-2	·	·	·	-1	·	·
NC(=O)Nc1ccc(C(=O)OCC(=O)Nc2sccc2C(N)=O)cc1	1.5*	-5	3	8	2	-2	0.045	i
Nc1ccccc1N=Nc1ccccc1N	2.5*	?	?	?	7	?	0.15	i
O=C(OCC(=O)c1c[nH]c2ccccc12)c1cccc([N+](=O)[O-])c1	0	11	4	17	3	-8	·	·
CN1C(=O)c2cc(NC(=O)c3cccc(F)c3)ccc2OC[C@H]2O[C@@H](CC(=O)NCC3CCCCC3)CC[C@H]21	2.3*	-6	·	·	·	-1	0.12[42 µM]	i
Cc1ccccc1C(=O)Nc1nnc(S(=O)(=O)N2CCCCC2)s1	17*	5	5	·	-2	4	0.005	i
CCN(CC)c1ccc(/C=N/NC(=O)c2c[nH]c3ccccc23)cc1	1.8*	9	·	-4	2	·	-0.099	i
CN1C(=O)c2cc(NC(=O)c3cccc(F)c3)ccc2OC[C@H]2O[C@@H](CC(=O)N3CCc4ccccc4C3)CC[C@H]21	1.3*	0	·	·	·	-1	0.11[42 µM]	i
C/C=C/c1ccc2c(c1)O[C@@H](CN(C)C(=O)Cc1ccncc1)[C@@H](C)CN([C@@H](C)CO)S2(=O)=O	0	1	·	·	·	-4	·	·
CCc1nnc(NS(=O)(=O)c2ccc(NC(=S)NC(=O)/C=C/c3ccc([N+](=O)[O-])cc3)cc2)s1	2.5*	2	-1	4	1	-6	-0.005	i

Assay outcomes deposited in PubChem BioAssay by several laboratories.
